Source: PubChem BioAssay (NCATS)
Results filed as inconclusive are left out. A call without a number means that no potency is given here. The source made the active and inactive calls. The call rests on the fitted dose curve; in most records, active means well fitted cell-killing curve with a large enough effect; inconclusive means small, poorly fitted or top-dose-only effect, or effect the other way; inactive means no such curve, though single readings can be large or run the other way.

Assay: Quantitative High-Throughput drug screen in 47 multiple myeloma cell lines against the NCATS MIPE library collection: KMS21BM_JCRB cell viability assay (AID 1918974)
Settings: ATP luminescence, 48 h; viability: at 45.8 µM
How it was run: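 Myeloma cell lines, 500 cells per well, exposed to MIPE 4.0 library compounds for 48 h at 37C, 5% CO2. Viability from ATP by CellTiter-Glo luminescence; normalised to DMSO (100%) and media-only (0%) wells.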
Potency means the concentration at half of the fitted maximal effect.

| SMILES | Potency |
| --- | --- |
| Cn1cc(C=CC(=O)c2cccc(F)c2)cc1C=CC(=O)NO | 4.69 µM (active) |
| Nc1nc(N)c2nc(-c3cccc(O)c3)c(-c3cccc(O)c3)nc2n1 | 7.43 µM (active) |
| CC[C@H]1OC(=O)[C@H](C)[C@@H](O[C@H]2C[C@@](C)(OC)[C@@H](O)[C@H](C)O2)[C@H](C)[C@@H](O[C@@H]2O[C@@H](C)C[C@H](N(C)C)[C@@H]2O)[C@](C)(O)C[C@@H](C)C(=O)[C@H](C)[C@@H](O)[C@]1(C)O | inactive |
| C#Cc1cccc(Nc2ncnc3cc(OCCOC)c(OCCO)cc23)c1 | 0.132 µM (active) |
| CC(=CC(=O)Nc1ccccc1C(=O)O)c1ccc2ccccc2c1 | inactive |
| Cn1c(Nc2ccc(C(F)(F)F)cc2)nc2cc(Oc3ccnc(-c4ncc(C(F)(F)F)[nH]4)c3)ccc21 | 5.9 µM (active) |
| COc1cc(C(=O)NC2CCN(C)CC2)ccc1Nc1ncc2c(n1)N(C1CCCC1)CCC(=O)N2C(C)C | 3.72 µM (active) |

Assay: Quantitative High-Throughput drug screen in 47 multiple myeloma cell lines against the NCATS MIPE library collection: KMS26_JCRB cell viability assay (AID 1918975); further: nearly all actives have a fitted effect of over 45% in size
Settings: KMS26 myeloma cells viability, CellTiter-Glo ATP, 48 h; series mostly up to 45.8 µM
How it was run: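 We plated 500 myeloma cells per well, pinned in MIPE 4.0 compounds, and incubated for 48 hours at 37C. ATP was then quantified with CellTiter-Glo, with DMSO and media-only wells defining 100% and 0%.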

| SMILES | Potency |
| --- | --- |
| CC[C@H]1OC(=O)[C@H](C)[C@@H](O[C@H]2C[C@@](C)(OC)[C@@H](O)[C@H](C)O2)[C@H](C)[C@@H](O[C@@H]2O[C@H](C)C[C@H](N(C)C)[C@@H]2O)[C@](C)(OC)C[C@@H](C)C(=O)[C@H](C)[C@@H](O)[C@]1(C)O | inactive |
| O=C(c1ccc(F)cc1)N1CCC[C@H](c2nc(-c3ccc(F)cc3)no2)C1 | inactive |
| Cn1cc(C=CC(=O)c2cccc(F)c2)cc1C=CC(=O)NO | 16.6 µM (active) |
| O=C1NC(O)CCN1[C@@H]1O[C@H](CO)[C@H](O)[C@H]1O (some centres undefined) | inactive |
| N[C@H]1CN(c2c(F)cc3c(=O)c(C(=O)O)cn(C4C[C@@H]4F)c3c2Cl)CC12CC2 (some centres undefined) | 16.6 µM (active) |
| C=C(C)[C@@H]1CC[C@]2(C(=O)O)CC[C@]3(C)[C@H](CC[C@@H]4[C@@]5(C)CC[C@H](O)C(C)(C)[C@@H]5CC[C@]43C)[C@@H]12 | inactive |
| C[C@H](O)[C@@H]1C(=O)N2C(C(=O)O)=C(S[C@@H]3CN[C@H](CNS(N)(=O)=O)C3)[C@@H](C)[C@@H]12 | inactive |
| CC[C@H]1OC(=O)[C@H](C)[C@@H](O[C@H]2C[C@@](C)(OC)[C@@H](O)[C@H](C)O2)[C@H](C)[C@@H](O[C@@H]2O[C@@H](C)C[C@H](N(C)C)[C@@H]2O)[C@](C)(O)C[C@@H](C)C(=O)[C@H](C)[C@@H](O)[C@]1(C)O | inactive |
| COC1=C(OC)C(=O)C(CC=C(C)CCC=C(C)CCC=C(C)CCC=C(C)CCC=C(C)CCC=C(C)CCC=C(C)CCC=C(C)CCC=C(C)CCC=C(C)C)=C(C)C1=O | inactive |
| C[C@@H]1[C@H](C)CC[C@]2(C(=O)O)CC[C@]3(C)C(=CC[C@@H]4[C@@]5(C)C[C@@H](O)[C@H](O)[C@@](C)(CO)[C@H]5CC[C@]43C)[C@@H]12 | inactive |
| CC(Oc1ccc(O)cc1)(P(=O)(O)O)P(=O)(O)O | inactive |
| CC(C)(C)c1nc2c3cc[nH]c(=O)c3c3cc(F)ccc3c2[nH]1 | 0.0118 µM (active) |
| CCOC(=O)C=C[C@H](C[C@@H]1CCNC1=O)NC(=O)[C@@H](CC(=O)[C@@H](NC(=O)c1cc(C)on1)C(C)C)Cc1ccc(F)cc1 | inactive |
| COC(=O)C1C2CC3c4[nH]c5cc(OC)ccc5c4CCN3CC2CC(OC(=O)c2cc(OC)c(OC)c(OC)c2)C1OC (centres undefined) | inactive |
| O=C(O)CCCCCC(=O)NN=C1CCCC1 | inactive |
| C[C@H](CCC(=O)O)[C@H]1CCC2C3C[C@H](O)[C@@H]4C[C@H](O)CC[C@]4(C)C3CC[C@@]21C (some centres undefined) | inactive |
| O=C1c2cccc(O)c2C(=O)c2c(O)cc(CO)cc21 | inactive |
| COC(=O)[C@@H]1[C@H]2C[C@@H]3c4[nH]c5ccccc5c4CCN3C[C@@H]2CC[C@@H]1O | inactive |
| CN1[C@H]2CC(OC(=O)[C@@H](CO)c3ccccc3)C[C@H]1[C@H]1O[C@H]12 (some centres undefined) | inactive |
| CN1C(C(=O)Nc2ccccn2)=C(O)c2sc(Cl)cc2S1(=O)=O | 14.8 µM (active) |
| CCN1CCN(C(=O)N[C@H](C(=O)N[C@@H]2C(=O)N3C(C(=O)O)=C(CSc4nnnn4C)CS[C@@H]23)c2ccc(O)cc2)C(=O)C1=O | inactive |
| CN[C@H](CC(C)C)C(=O)N[C@H]1C(=O)N[C@@H](CC(N)=O)C(=O)N[C@@H]2C(=O)N[C@H]3C(=O)N[C@H](C(=O)N[C@H](C(=O)O)c4cc(O)cc(O)c4-c4cc3ccc4O)[C@H](O)c3ccc(c(Cl)c3)Oc3cc2cc(c3O[C@@H]2O[C@H](CO)[C@@H](O)[C@H](O)[C@@H]2O[C@H]2C[C@](C)(N)[C@H](O)[C@H](C)O2)Oc2ccc(cc2Cl)[C@H]1O | inactive |
